Peg3 prom inh – Peg3 promoter activity inhibition. 360,000 tested, 1.7% active. inhibition, % at 20 µM. HeLa PEG-Prom luciferase reporter, luminescence, overnight;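 active means inhibition of at least 50% at 20 µM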
CF NFkB block – blocks PAF-induced NF-kB reporter in cystic fibrosis cells. KKLEB NF-kB-GFP reporter, GFP fluorescence overnight. inhibition, % at 5 µM. 360,000 tested, 0.86% active;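 active means at least 50% inhibition at 5 µM, scaled per plate between neutral and stimulator controls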;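 further: PAF is a Pseudomonas aeruginosa culture filtrate used as stimulus; plate controls were PAF-stimulated DMSO wells for no effect and unstimulated DMSO wells for full effect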
TRPM1 prom inh – MITF TRPM1 promoter inhibition in SK-MEL-5 cells | SK-MEL-5 TRPM1 promoter luciferase, 24 h | inhibition, % at 12.5 µM | 330,000 tested, 0.83% active | AID 488899;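 active means mean inhibition across replicates of 60% or more, whatever share of single replicates reaches that level; inconclusive means some that reach 60%, reason not given; inactive means mean inhibition across replicates below 60%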
Shn3 3UTR inh – reduces Shn3 3'UTR luciferase signal in osteoblasts. Clone20 osteoblast Shn3 3'UTR firefly luciferase, 24 h. inhibition, % at 12.5 µM. 360,000 tested, 0.52% active;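 active means mean inhibition of at least 75% with every replicate also reaching 75%; inconclusive means mean inhibition at least 75% but some replicate below; inactive means mean inhibition below 75%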;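 further: 0% = median of neutral control wells and 100% = pilot-screen positive control compound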
HIF-2a inh – inhibitors of HIF-2a. 786-0 RCC cells HIF-2a reporter, luciferase luminescence, overnight. inhibition, % at 18.8 µM. 360,000 tested, 0.72% active;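 active means inhibition of the luminescence signal of 40% or more relative to plate controls, in a single-dose primary screen at 18.75 µM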
KKLEB tox – CF airway cell cytotoxicity counter-screen; 360,000 tested, 0.36% active; KKLEB CF airway cells viability, ATPlite luminescence, overnight; stronger effect = lower value; cells stimulated with P. aeruginosa culture filtrate; activity change (cytotoxicity), % at 5 µM;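 active means corrected activity change at or below -50% at 5 µM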
Mdm2 MdmX conf – Mdm2/MdmX (human) interaction inhibition, confirmed. shares compounds with HIF-2a inh. inhibition, % at 8 µM. SaOS-2 split-luciferase Mdm2/MdmX complementation, luminescence. AID 504601. 740 tested, 99% active;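 active means mean inhibition of the luminescence signal across two replicates at or above 26 percent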
Target sequence (O15151 whole entry, looked up): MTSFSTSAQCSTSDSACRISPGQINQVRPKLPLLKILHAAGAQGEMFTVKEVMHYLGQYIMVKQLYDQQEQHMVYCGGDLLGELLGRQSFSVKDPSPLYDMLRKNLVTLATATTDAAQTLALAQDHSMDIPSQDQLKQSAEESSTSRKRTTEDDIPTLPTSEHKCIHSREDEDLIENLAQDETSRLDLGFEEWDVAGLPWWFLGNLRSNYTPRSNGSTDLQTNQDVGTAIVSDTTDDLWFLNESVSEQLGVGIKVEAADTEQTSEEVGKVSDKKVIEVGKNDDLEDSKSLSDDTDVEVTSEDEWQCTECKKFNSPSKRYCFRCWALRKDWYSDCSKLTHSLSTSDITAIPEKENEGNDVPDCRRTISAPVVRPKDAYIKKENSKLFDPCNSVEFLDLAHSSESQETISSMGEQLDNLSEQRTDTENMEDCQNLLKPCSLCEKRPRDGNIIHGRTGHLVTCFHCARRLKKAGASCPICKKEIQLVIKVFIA
Target sequence (Q00987 whole entry, looked up): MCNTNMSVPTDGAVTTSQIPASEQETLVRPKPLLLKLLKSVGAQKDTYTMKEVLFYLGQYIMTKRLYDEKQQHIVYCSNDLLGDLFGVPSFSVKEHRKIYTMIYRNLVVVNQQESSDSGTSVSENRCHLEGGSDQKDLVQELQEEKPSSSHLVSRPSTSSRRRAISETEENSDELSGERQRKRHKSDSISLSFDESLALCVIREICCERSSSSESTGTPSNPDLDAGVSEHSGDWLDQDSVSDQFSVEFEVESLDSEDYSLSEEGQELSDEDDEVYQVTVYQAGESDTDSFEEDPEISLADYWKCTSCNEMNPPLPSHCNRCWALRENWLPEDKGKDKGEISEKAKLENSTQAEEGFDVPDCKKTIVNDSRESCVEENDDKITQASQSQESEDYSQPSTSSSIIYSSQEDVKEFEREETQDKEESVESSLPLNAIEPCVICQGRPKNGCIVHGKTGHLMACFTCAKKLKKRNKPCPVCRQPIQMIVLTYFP
HIF-2a conf – confirmation of HIF-2a inhibitors; shares compounds with HIF-2a inh; 786-0 RCC cells, HIF-2a luciferase reporter luminescence, overnight; inhibition, % at 18.8 µM; 1,800 tested, 56% active; AID 651580;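 active means mean inhibition across four replicates of at least 40 percent at the single tested concentration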
HIF-1a counter – inhibits HIF-1a reporter, a counter-screen for HIF-2a inhibitors; MiaPaCa-2 HIF-1a luciferase reporter, desferoxamine, overnight; inhibition, % at 18.8 µM; 1,800 tested, 72% active; shares compounds with HIF-2a inh;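 active means mean inhibition of the reporter signal across four replicates at the single tested dose of 50% or more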
* hit, by the source's call; ? = inconclusive; / = no result shown. Hits are enriched below; roughly 2.7% of the tested compounds scored in any of these assays.

SMILES	Peg3 prom inh	CF NFkB block	TRPM1 prom inh	Shn3 3UTR inh	HIF-2a inh	KKLEB tox	HIF-2a conf	HIF-1a counter	others
CN1CCCC1CCNc1ccc2sc3ccccc3c(=O)c2c1 (centres undefined)	-154	-36	-101	-40	-196	-8	/	/
Cc1ccc(C(=O)C2C(=O)C3CCC2C3)cc1 (centres undefined)	38	-22	/	-14	46*	13	2	10
COc1ccc(CN(CCC(c2ccccc2)c2ccc(OC(C)C)cc2)C(=O)CCl)cc1OC (centres undefined)	106*	81*	106*	0	96*	-85*	/	/	Mdm2 MdmX conf=103*
CCOc1ccc(NC(=S)NC(=O)c2cccnc2)c([N+](=O)[O-])c1	-7	-6	3	-1	-77	-8	/	/
CC(=O)c1cc(C(=O)N2CCCC(C(=O)c3ccc(Cl)cc3)C2)cs1 (centres undefined)	13	-10	6	-12	-2	-3	/	/
Cc1ccc(C(=O)NNC(=O)c2ccc(S(=O)(=O)N3CCCCC3)cc2)cc1	5	5	-3	12	2	-6	/	/
COc1cc(SC#N)ccc1N=Cc1c(C)[nH]n(-c2ccc(C)c(C)c2)c1=O	100*	3	88*	?	14	1	/	/	Mdm2 MdmX conf=98*
c1ccc(-c2cc(-c3nc(-c4ccccn4)no3)c3ccccc3n2)cc1	8	-24	-10	28	-17	2	/	/
Cc1cc(NC(=O)c2ccc([N+](=O)[O-])o2)ccc1NC(=O)c1ccco1	100*	73*	77*	-6	47*	-16	21	96*
Cc1cccc(NC(=S)NNC(=O)c2cc3c(s2)CCC(C)C3)c1C (centres undefined)	4	3	-2	-5	0	6	/	/
CCC(C)[C@H](N)C(=O)N[C@H]1CCC2C3CC=C4C[C@@H](O)CC[C@]4(C)C3CC[C@@]21C (some centres undefined)	110*	32	/	18	86*	-67*	-1	50*
NC(=O)c1cccc(-c2noc(-c3ccccc3F)n2)c1	-159	-28	-31	1	-156	11	/	/
O=S(=O)(c1ccccc1)c1ncc(C(F)(F)F)cc1Cl	71*	89*	6	49	96*	-86*	4	14
C/C(=N\NC(=S)Nc1cc(S(=O)(=O)N2CCOCC2)ccc1Cl)c1ccccc1F	53*	15	27	34	70*	0	25	87*
CC1Cc2ccccc2N1c1ncnc(N)c1[N+](=O)[O-] (centres undefined)	17	85*	34	16	35	-17	/	/	Mdm2 MdmX conf=102*
O=S(=O)(SC1=NCCN1)c1ccccc1	0	5	-9	2	13	4	/	/
CC(Oc1ccc(Cl)cc1)C(=O)Nc1ccc(S(=O)(=O)N2CCOCC2)cc1 (centres undefined)	19	0	11	8	24	-7	/	/
O=C(CCC(=O)c1cccs1)Nc1ncccc1O	-17	-12	-3	-7	2	-14	/	/
C=CCN1C(=O)c2ccc(C(=O)N(C)CC(=O)Nc3cccc(F)c3)cc2C1=O	8	0	-8	4	15	-6	/	/
C[C@@H]1CN([C@@H](C)CO)C(=O)CCCn2nncc2CO[C@@H]1CN(C)S(=O)(=O)c1ccc(C#N)cc1	-6	-46	/	-14	4	10	/	/
Cc1cccc(N2C(=O)N3[C@H]4c5ccccc5OC[C@@H]4[C@@H](c4ccccc4)[C@@]3(C)C2=O)c1	8	39	4	-4	20	7	/	/
CCC(C)N(CC(=O)Nc1cccc(C)c1C)C(=O)CCl (centres undefined)	44	9	14	-50	51*	-20	46*	54*	Mdm2 MdmX conf=103*
O=C(/C=C/c1ccc(Cl)cc1Cl)c1nc2ccccc2[nH]1	-6	3	-4	8	13	-12	/	/
NS(=O)(=O)c1cc(C(=O)OCC(=O)Nc2ccccc2[N+](=O)[O-])ccc1Cl	1	0	-6	-17	3	-2	/	/
C=CCN1C(=O)N/C(=C/c2ccc(C)o2)C1=O	-15	-9	13	2	40*	1	-33	-13
SMILES	Peg3 prom inh	CF NFkB block	TRPM1 prom inh	Shn3 3UTR inh	HIF-2a inh	KKLEB tox	HIF-2a conf	HIF-1a counter	others
Oc1cc(-c2ccncc2)cc2cccnc12	20	34	/	89*	15	-38	/	/	Mdm2 MdmX conf=101*
CCN(C(=O)COC(=O)c1ccc2c(c1)OCO2)c1c(N)n(Cc2ccccc2)c(=O)[nH]c1=O	18	-2	5	-7	11	-4	/	/
COC(=O)C(=C/C(C)=C/c1cccnc1)C(=O)OC	60*	21	45	39	43*	8	26	13
Cc1nc(NCc2ccco2)c2c(C)c(C)sc2n1	88*	4	54	-51	-27	-16	/	/	Mdm2 MdmX conf=101*
O=C(Nc1ccncc1)c1ccc(Cl)c(S(=O)(=O)N2CCc3ccccc32)c1	45	26	38	89*	50*	-31	-7	8
COc1cccc(NC(=O)Nc2nc(-c3ccc(OC)c(OC)c3)cs2)c1	105*	109*	80*	75	-122	-100*	/	/	Mdm2 MdmX conf=103*
Cc1c(NC(=O)Nc2ccc(Cl)cc2)c(=O)n(-c2ccccc2)n1C	9	-5	-4	-17	-4	-7	/	/
COc1ccc(/C=C2\N=C(SC)N(c3ccccc3OC)C2=O)cc1	-32	-4	-11	14	-86	0	/	/	Mdm2 MdmX conf=100*
N#CCSc1nc2cc(C(=O)N3CCCC3)ccc2c(=O)n1Cc1ccccc1	26	20	20	12	22	-14	/	/
CCN1CCN(c2ccc(NC(=O)c3ccc([N+](=O)[O-])o3)cc2Cl)CC1	102*	89*	71*	68	64*	-44	49*	58*
Nc1ccc(-c2nnn(CC(=O)N3CCCCC3)n2)cc1	-3	5	-1	1	49*	-2	48*	18

Compound activity from PubChem BioAssay.
